# Screening data as filed in PubChem.
# PP1 counter: counter-screen for PP5 inhibitors: inhibitors of human PP1-alpha; P62136; purified PP1alpha, OMFP fluorescence; inhibition, % at 6.7 µM; actives 0.9% (n = 320,000); AID 2235;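 active = inhibition above the mean inhibition of all tested compounds plus 3 SD, computed separately for each screening campaign, cut at about 15% in these data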
# ATG4B inh: blocks human ATG4B protease cleavage of LC3 substrate; inhibition, % at 8.33 µM; ATG4B cleavage of LC3-PLA2, NBD-HPC fluorescence, 1 h; actives 0.51% (n = 340,000); Q9Y4P1; in the data active = inhibition above about 40%
# Target sequence (Q9Y4P1 whole entry, looked up): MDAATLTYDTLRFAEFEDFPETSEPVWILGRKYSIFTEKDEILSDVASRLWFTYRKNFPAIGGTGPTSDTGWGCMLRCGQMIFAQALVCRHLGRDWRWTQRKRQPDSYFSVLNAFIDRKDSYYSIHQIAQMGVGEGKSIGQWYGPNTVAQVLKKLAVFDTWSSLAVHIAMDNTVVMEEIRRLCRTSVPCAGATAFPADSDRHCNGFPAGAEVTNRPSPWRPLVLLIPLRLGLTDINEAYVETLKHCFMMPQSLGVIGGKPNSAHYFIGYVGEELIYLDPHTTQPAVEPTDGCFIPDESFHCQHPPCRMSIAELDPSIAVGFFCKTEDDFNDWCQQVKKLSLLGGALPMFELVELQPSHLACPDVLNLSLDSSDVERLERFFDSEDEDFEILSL
# H9c2 protect: protects H9c2 cardiomyocytes from peroxide injury; H2O2 injury protection, ATPLite, 2 h; protection from H2O2 cell death, % at 20 µM; actives 0.63% (n = 360,000);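 active = compounds giving at least 50% protection of heart cells from peroxide-induced death in the single-dose screen, raw or plate-pattern-corrected value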;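 note: 0% = DMSO wells with peroxide and 100% = DMSO wells without peroxide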
# PP5 primary: inhibitors of human protein phosphatase 5 (PP5) | P53041 | purified PP5c, OMFP substrate fluorescence | inhibition, % at 6.7 µM | actives 0.18% (n = 320,000) | AID 1987;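 active = inhibition above the campaign's mean inhibition across all tested compounds plus 3 SD, cut at about 9.5% in these data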;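 note: 0% = DMSO only and 100% = 100 µM cantharidin control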
# * marks the source's active call; other numbers are inactive results; · = no result shown; ! = not confirmed by another sample. Only some compounds are listed: those with a hit (about 1.9% of all), similar ones and a draw of the others.
SMILES,PP1 counter,ATG4B inh,H9c2 protect,PP5 primary
CN1CCN(Cc2cc(COCc3ccccc3)c3cccnc3c2O)CC1,22.4*,-2.1,29.3,-1.3
O=C(NCCOc1ccccc1)C1CCC(=O)N(C2CCCCCC2)C1 (centres undefined),-1.1,8.9,2.9,1.8
Cc1nc(C)n(CC(C)C(=O)N2CCN(S(=O)(=O)c3ccccc3)CC2)n1 (centres undefined),-5.5,1.1,1.4,0.6
CCOc1ccc(/C(O)=C2/C(=O)C(=O)N(c3ccccn3)C2c2ccc(C)cc2)c(C)c1 (centres undefined),17.0*,-0.7,0.3,0.7
Cc1ccc(-c2ccc3c(c2)O[C@H](CN(C)Cc2cncnc2)[C@@H](C)CN([C@H](C)CO)S3(=O)=O)cc1,·,·,10.1,·
CC1(C(=O)NS(=O)(=O)c2ccccc2Cl)CCN1C(=O)Cc1cc(F)ccc1F (centres undefined),·,·,-1.5,·
CC1CCCC(NC(=O)CSc2ncccn2)C1C (centres undefined),-1.1,-4.2,0.7,2.9
COc1ccc(-c2cc(-c3nnc(COC(=O)c4ccncc4)o3)c3ccccc3n2)cc1OC,2.3,-20.2,78.9*,1.6
Nc1nc2ccccc2cc1-c1cccs1,-0.4,-2.4,-9.6,0.4
Cc1cc(OCC(=O)OCC(=O)NCc2cccs2)ccc1Cl,·,6.8,2.6,·
CC(=O)Nc1cccc(NC(=O)Cc2ccc3ccccc3c2)c1,-1.1,-0.9,-14.4,-0.4
Cc1cc(NC(=O)COC(=O)Cn2[nH]c(=O)c3ccccc3c2=O)c([N+](=O)[O-])cc1C,·,-1.9,92.7*,·
COc1ccc(Cl)cc1-c1nc(-c2ccc(NC(=O)c3cccs3)cc2)no1,1.3,-2.8,56.0*,1.4
Nc1c(S(=O)(=O)c2cccs2)c2nc3ccccc3nc2n1CCc1ccccc1,3.7,·,·,3.6
Cc1cccc(-n2[nH]c(C)c(C=Nc3ccc4[nH]c(=O)[nH]c4c3)c2=O)c1,-0.7,-7.2,56.3*,-0.7
O=C(C1CC(=O)N(c2ccc3c(c2)OCCO3)C1)N1CCN(S(=O)(=O)c2ccccc2F)CC1 (centres undefined),·,-12.3,-10.1,·
O=C(NNC(=S)NC(=O)c1cccc([N+](=O)[O-])c1)c1ccc(Br)cc1,0.9,3.6,55.8*,0.8
N#Cc1c(-c2cccs2)cc(-c2ccccn2)nc1N,16.1*,0.3,43.0,4.1
CCOC(=O)N1CCN(CCC(=O)Nc2cccc(Br)c2)CC1,17.5*!,-1.9,2.3,-0.4
COc1cc(/C=C2/SC(=S)N(Cc3ccccc3)C2=O)ccc1OS(C)(=O)=O,2.6,-1.8,-11.1,-2.3
CCOC(=O)N1CCN(S(=O)(=O)c2ccc3[nH]cc(C(=O)O)c(=O)c3c2)CC1,1.5,-4.8,5.2,-0.2
CCC1CSC(Nc2ccc(C(=O)/C=C/c3ccc(Br)cc3)cc2)=N1 (centres undefined),15.2*,-6.0,-7.8,4.0
O=C1C2CCCN2c2ccc(S(=O)(=O)N3CCOCC3)cc2N1Cc1cccc(C(F)(F)F)c1 (centres undefined),30.0*,·,·,1.2
N#Cc1ccc(Nc2nc(-c3ccc(O)cc3O)cs2)cc1C(F)(F)F,5.6,41.3*,0.2,4.9
Cc1ccnc(NC(c2ccsc2)c2ccc3ccc(C)nc3c2O)c1 (centres undefined),7.7,6.3,54.4*,0.2
SMILES,PP1 counter,ATG4B inh,H9c2 protect,PP5 primary
Cc1ccc(NC(=O)CCCc2nc3ccccc3c(=O)[nH]2)c(Cl)c1,-0.9,-4.4,63.3*,1.0
C#CCOCCOCCOCCNc1nc(N2CCN(C(=O)CCCCCCCCCCNC(=O)[C@H](CO)n3cc(CCCCCN)nn3)CC2)nc(N2CCN(C(=O)CCCCCCCCCCNC(=O)[C@H](CCCN=C(N)N)n3cc(C[C@@H](C)CC)nn3)CC2)n1,57.4*,·,·,5.5
O=C(NCc1cccnc1)c1cc(C2CCCCN2C(=O)c2cccs2)on1 (centres undefined),·,·,-3.8,·
CCOC(=O)C1CCN(c2cc3c(cc2NC(=O)c2ccccc2Cl)n(C)c(=O)n3C)CC1,0.2,-5.7,56.1*,2.4
CC(C)C(C(=O)NC1CCCC1)N(CC1CCCO1)C(=O)CNS(=O)(=O)c1ccc(F)cc1 (centres undefined),2.0,-2.2,-6.0,3.6
COc1ccc(NC(=O)c2cccc3c2C(=O)c2ccc(-c4cnc(OC)nc4)cc2S3(=O)=O)cc1,3.3,7.5,-0.4,-0.7
O=C(Nc1ccccc1N1CCN(C(=O)c2ccc(Cl)cc2)CC1)c1ccc(Br)cc1,16.1*,2.8,-1.1,1.5
NC(=O)N/N=C/c1cn(-c2ccccc2)nc1-c1cccnc1,1.7,7.1,·,-0.3
CC(OC(=O)Cn1[nH]c(=O)c2ccccc2c1=O)C(=O)Nc1ccccc1[N+](=O)[O-] (centres undefined),-2.8,5.2,79.3*,0.5
C=CCn1c(SCC(=O)N(C(C)CC)C2CCS(=O)(=O)C2)nc2ccccc2c1=O (centres undefined),·,2.6,3.6,·
Oc1c(Cl)cc(Cl)cc1/C=N/c1nccs1,-0.9,-4.3,61.2*,-0.5
